Records with an inconclusive call do not appear. Unmarked numbers belong to inactive results. Calls follow the shape of the dose curve; as a rule, active = well fitted activation curve with a large enough effect in the signal ratio in the repeat runs (not every such curve was filed as active); inconclusive = weak or mixed curves, or effect the other way; inactive = flat fitted curve, though single readings scatter; the % refers to the signal ratio.
% is scaled to controls: 0 for no effect and ±100 for the full control effect.

This experiment in a line: qHTS assay to identify small molecule agonists of the endoplasmic reticulum stress response signaling pathway (AID 1159516). To be noted: ESRE-bla HeLa, ER stress beta-lactamase reporter, 5 h; series mostly up to 61 µM; activation: at the top concentration. From the text:
National Center for Advancing Translational Sciences [NCATS]
NIH Chemical Genomics Center [NCGC]
U.S. Environmental Protection Agency [EPA]
National Institutes of Environmental Health Sciences [NIEHS]
National Toxicology Program [NTP]
U.S. Food and Drug Administration [FDA]
Endoplasmic Reticulum (ER) plays an important role in cellular signaling, protein folding/maturation, stress response, lipid biosynthesis, calcium storage and release etc. Under stress conditions, proteins in ER misfold or unfold, and leading to the expression of ER stress responsive genes. ER stress has been associated with a variety of pathophysiological conditions such as cancer, inflammation, neurodegenerative diseases, diabetes, ischemic heart disease etc. To identify the compounds that induce ER stress response, an ER stress reporter cell line, CellSensor ESRE-bla HeLa (Life Technologies, Carlsbad, CA) containing a beta-lactamase reporter gene under control of the Endoplasmic reticulum Stress Response Element (ESRE) was used to screen Tox21 10K compound library.
Tox21 Assay Protocol Summary:
ESRE-bla HeLa cells were dispensed at 1,500 cells/6 uL of assay medium per well into black wall/clear-bottom 1536-well plates using a Multidrop Combi (ThermoFisher Scientific, Waltham, MA) dispenser. After the assay plates were incubated at 37 C and 5% CO2 for an overnight, 23 nL of compounds dissolved in DMSO, positive controls or DMSO only was transferred to the assay plate by a Pintool station (Kalypsys, San Diego, CA). The assay plates were incubated at 37 C and 5% CO2 for 5 hr. One uL of LiveBLAzer B/G FRET substrate (Life Technologies) was added using a Flying Reagent Dispenser (Aurora Discovery, San Diego, CA) and the plates were incubated at room temperature for 2 hr. Fluorescence intensity (405 nm excitation, 460 nm and 530 nm emissions) was measured using an Envision plate reader (PerkinElmer, Shelton, CT).
Take `CCC(C=O)CC`: the “activation” value is 0.472% [at 78.8 µM].

As for `CN1CCN(CC(=O)N2c3ccccc3C(=O)Nc3cccnc32)CC1`, the activation is -0.546% [at 6.95 µM].

Regarding `CC(C)C(=O)OCc1cccc(OC(=O)[C@@H]2N3C(=O)[C@@H](NC(=O)Cc4ccccc4)[C@H]3SC2(C)C)c1`, the “activation” value was -3.07%.

On to `Cc1cc(C(C)(C)C)c(O)c(C)c1CC1=NCCN1`, for which the “activation” value is 0.872%.

As to `CN1C(C)(C)CCCC1(C)C`, the “activation” value is 1.31%.

Take `C=C(C)C(=O)OCCNC(C)(C)C`: the “activation” value was -0.138%.

With `Cc1cccc(OCC(O)CNC(C)(C)C)c1C` (stereo not given), the “activation” value was 0.619%.

With `CCC(C)NC(N)=O` (stereo not given), the “activation” value is -0.836%.

For `CN(CCOc1ccc(NS(C)(=O)=O)cc1)CCc1ccc(NS(C)(=O)=O)cc1`, the “activation” value is -0.184%.

For the compound `CC(=O)Nc1ccc(S(=O)(=O)Nc2ccc([N+](=O)[O-])cc2)cc1`, the “activation” value was 0.669%.

With `CCOC(=O)/C=C/c1ccccc1`, the “activation” value is 0.869%.

For the compound `CC1COc2ccccc2N1` (stereo not given), the “activation” value was -1.33%.

On to `O=C(O)C(=O)Cc1ccccc1`, for which the “activation” value is 6.93%.

As for `CCOC(=O)c1ncn2c1CN(C)C(=O)c1cc(F)ccc1-2`, the “activation” value is 2.67%.

On to `COC(=O)[C@@H]1[C@H]2C[C@H]3c4[nH]c5ccccc5c4CCN3C[C@@H]2CC[C@@H]1O`, for which the “activation” value is 1.61%.

In the case of `CC(=O)/C=C/C1C(C)=CCC(C)C1(C)C` (stereo not given), the “activation” value is -5.14%.

On to `CC(=C(CCOC(=O)C(C)C)SSC(CCOC(=O)C(C)C)=C(C)N(C=O)Cc1cnc(C)nc1N)N(C=O)Cc1cnc(C)nc1N`, for which the “activation” value was -4.43%.

In the case of `COCCc1ccc(OCC2CO2)cc1` (stereo not given), the “activation” value was -1.34%.

Consider `CCOCCOC(=O)/C=C/c1ccc(OC)cc1`, for which the “activation” value was -0.0263%.

As to `CC(C)(C)NC(N)=O`, the “activation” value was 3.52%.

Regarding `C=C1CC/C=C(\C)CC[C@@H]2[C@@H]1CC2(C)C`, the “activation” value is 0.0134%.

Turning to `Cc1cccc(C)c1OCC(C)N` (stereo not given), the “activation” value is -4.19%.

On to `Cc1ccsc1/C=C/C1=NCCCN1C`, for which the “activation” value is -2.29%.

As to `COCCOCCOCCOCCO`, the “activation” value was 0.234%.

For the compound `N[C@@H](CCC(=O)N[C@@H](CS)C(=O)NCC(=O)O)C(=O)O`, the “activation” value was 2.55% [at 28.5 µM].

In the case of `CCCCNc1ccc(C(=O)OCCN(C)C)cc1`, the “activation” value was 1.28%.

`O=C(CCN1CCN(CCO)CC1)N1c2ccccc2Sc2ccc(C(F)(F)F)cc21`: the “activation” value is 3.48%.

On to `CC(C)CCCC(C)(C)O`, for which the “activation” value was -0.978%.

For the compound `CCO[Si](CCCS)(OCC)OCC`, the “activation” value was -1.2%.

For the compound `c1ccc2c(c1)ccc1c3ccccc3ccc21`, the “activation” value is 4.69%.

On to `COc1cc2c(cc1OC)C(=O)CC2`, for which the “activation” value was -0.105%.

With `O=C(OCC(COC(=O)c1cccnc1)(COC(=O)c1cccnc1)COC(=O)c1cccnc1)c1cccnc1`, the “activation” value is -0.137%.

Take `O=C(O)CCSSCCC(=O)O`: the “activation” value was -0.12% [at 78.8 µM].

With `COc1ccc(OC)c(Cl)c1`, the “activation” value is 0.663%.

On to `COC(=O)CCCCCCCC(=O)OC`, for which the “activation” value is -0.152%.

With `CC(=O)NCc1c(I)c(NC(C)=O)c(I)c(C(=O)O)c1I`, the “activation” value is -0.369%.

In the case of `CCCCCCCCC(=O)Cl`, the “activation” value is -0.981% [at 78.8 µM].

Turning to `O=S(=O)(O)c1cc(O)c2ccc(Nc3ccccc3)cc2c1`, the “activation” value is 2.98%.

In the case of `CCCCCCCCCCl`, the “activation” value was -4.65% [at 78.8 µM].

Turning to `CC[C@H](C)C(=O)O[C@H]1C[C@H](O)C=C2C=C[C@H](C)[C@H](CC[C@@H](O)C[C@@H](O)CC(=O)O)[C@H]21`, the “activation” value was -2.48%.
